Bioassay records (PubChem BioAssay)
An excerpt weighted towards active compounds, which were near 0.92% of everything screened.
BLM helicase inh = blocks DNA unwinding by human BLM helicase; recombinant BLM DNA unwinding, fluorescence dequenching; Potency, µM (doses to about 56.1 µM), without a hit: at the highest dose activity change, negative = inhibition, hits mostly inhibitors; 350,000 compounds, 0.2% hits;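 note: plate controls were vehicle for no effect and no enzyme for full effect; nearly all actives have a fitted effect of over 35% in size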
FEN1 inhibitor = blocks human flap endonuclease 1; 390,000 compounds, 0.35% hits; AID 588795; Potency, µM (titrated, usually from 114 µM), for the others: at the top dose activity change, negative = inhibition, most hits filed as inhibitors; P39748; Recombinant FEN1 flap cleavage, fluorescence, 15 min; note: nearly all actives have a fitted effect of over 65% in size
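Potency values derive from four-parameter Hill fits of normalized qHTS data. The reaction used 10 nM FEN1 preincubated 15 min at room temperature with compound, then 50 nM DNA substrate, read at 0 and 15 min.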
RECQ1 inh = RECQ1 (human) helicase inhibition | P46063 | RECQ1 DNA unwinding, red fluorescence kinetic read | Potency, µM (series often up to 57.3 µM), for the others: at the top dose activity, negative = inhibition, most hits filed as inhibitors | 240,000 compounds, 0.54% hits | AID 2549;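 note: plate controls were vehicle for no effect and no enzyme for full effect; nearly all actives have a fitted effect of over 30% in size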
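RECQ1T1 50 nM; forked duplex (20 bp + 30-nt ss tails) 200 nM, ATP 2 mM final; pH 8.0, 2 mM MgCl2, 2.5 ug/ml poly(dI-dC); 15 min compound preincubation; discontinuous kinetic read over 2 h at RT.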
TDP1 block = TDP1 (human) enzyme inhibition | Q9NUW8 | recombinant TDP1, AlphaScreen DNA substrate cleavage | Potency, µM (doses to about 130 µM), for inactives: at the top dose activity change, negative = inhibition, hits mostly inhibitors | 350,000 compounds, 0.28% hits | AID 485290; note: nearly all actives have a fitted effect of over 40% in size
Target sequence (Q9NUW8 whole entry, looked up): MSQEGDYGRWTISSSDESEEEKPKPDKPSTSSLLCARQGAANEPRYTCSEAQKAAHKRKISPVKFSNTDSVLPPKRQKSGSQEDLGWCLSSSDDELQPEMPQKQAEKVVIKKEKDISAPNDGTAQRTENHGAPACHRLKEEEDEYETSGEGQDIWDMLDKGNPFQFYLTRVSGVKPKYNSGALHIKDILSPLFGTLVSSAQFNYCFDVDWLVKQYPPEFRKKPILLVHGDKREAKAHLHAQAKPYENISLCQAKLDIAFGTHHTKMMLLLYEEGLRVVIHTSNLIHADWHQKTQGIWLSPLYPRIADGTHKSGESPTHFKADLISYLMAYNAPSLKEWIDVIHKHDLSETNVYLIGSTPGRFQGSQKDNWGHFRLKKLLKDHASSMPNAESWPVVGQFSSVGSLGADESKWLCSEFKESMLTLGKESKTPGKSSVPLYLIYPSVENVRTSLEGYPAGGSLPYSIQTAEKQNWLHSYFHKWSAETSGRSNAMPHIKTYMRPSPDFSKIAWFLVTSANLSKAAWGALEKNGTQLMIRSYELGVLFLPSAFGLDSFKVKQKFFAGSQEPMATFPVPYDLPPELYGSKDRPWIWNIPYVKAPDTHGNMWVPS
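Enzyme-compound mixtures sat 15 min at room temperature, followed by a 5 min reaction with 15 nM final substrate and 10 min with AlphaScreen beads. Recombinant human Tdp1 was used at 1 nM final.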
APEX1 inh = blocks human APE1 abasic DNA cleavage; 350,000 compounds, 0.35% hits; Potency, µM (titrated, usually from 65.8 µM), without a hit: top-dose activity change, negative = inhibition, most hits filed as inhibitors; recombinant APE1, TAMRA/BHQ-2 abasic DNA cleavage fluorescence;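 note: plate controls were vehicle for no effect and reference inhibitor for full effect; nearly all actives have a fitted effect of over 55% in size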
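Activity was derived from the fluorescence gain between first and third kinetic reads (60 s intervals, ex 525/em 598 nm) after 50 nM THF-abasic TAMRA/BHQ-2 duplex was added to 0.75 nM APE1 preincubated 15 min with compound.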
* marks the source's active call; other numbers are inactive results; i = inactive; ? = inconclusive; / = not tested or not shown; ! = not active in a repeat; [ ] = another dose, or the depositor's remark. Calls come from the whole dose curve; as a rule, active = well fitted curve in the direction sought with a large enough effect; inconclusive = small, poorly fitted or top-dose-only effect, or another doubt; inactive = no such curve, though single readings can be large; an effect the other way counts as inactive or inconclusive. Unless noted, % is set by controls: 0 for no effect and ±100 for the full control effect; potency is the fitted concentration of half-maximal effect.

SMILES	BLM helicase inh	FEN1 inhibitor	RECQ1 inh	TDP1 block	APEX1 inh
CCOC(=O)NCCOc1ccc(Oc2ccccc2)cc1	-13%	/	-18%	-11%	-2%
COc1cc2c(NC3CCN(C)CC3)nc(N3CCCN(C)CC3)nc2cc1OCC1CCCNC1 (configuration not stated)	/	20µM*	/	/	/
CC(C)(C)OC(=O)NS(=O)(=O)NOCc1ccccc1	/	3%	/	/	/
Cc1cccn2c(=O)c3cc(S(=O)(=O)c4ccc(F)cc4)c(=N)n(Cc4ccco4)c3nc12	-14%	3%	107%	-4%	-1%
O=S(=O)(c1c(F)cccc1F)N1CCN(S(=O)(=O)c2c(F)cccc2F)CC1	/	/	/	0%	/
C=CCSC1=N/C(=C\c2sccc2C)C(=O)S1	-2%	-18%	-2%	3%	-3%
O=C(O)C1Nc2c(C(F)(F)F)ccc(Cl)c2C2C=CCC12 (configuration not stated)	-4%	10%	/	/	26%
CCc1ccc(OCCCCn2c(CCNC(=O)C3CCCCC3)nc3ccccc32)cc1	/	-18%	/	1%	/
O=C1C(SCCO)=C(SCCO)C(=O)c2ccccc21	8.9µM*	?	?	11%[56.1 µM]	?
CN(C)c1ccc(/C=C2\CCc3ccccc32)cc1	/	0%	/	/	/
CN(C)c1ccc(/C=C2/SC(=O)N(CCN=C3NS(=O)(=O)c4ccccc43)C2=O)cc1	-9%	1%	5%	3%	3%
COc1cccc(NC(=O)N2CCN3CCCCC3C2)c1 (configuration not stated)	1%	10%	/	-4%	/
O=C(Nc1cccc(Cl)c1)c1cccc(N2C(=O)C3CC=CCC3C2=O)c1 (configuration not stated)	-9%	2%	/	25µM*	?
O=S(=O)(Nc1cccc2ccccc12)c1ccccc1F	-4%	5%	/	2%	40%
CCN(CC)CCn1c2ccccc2c2cnc(N=CN(C)C)c(C#N)c21	64%	35µM*	11%	-8%	?
Nc1c(O)ccc2c1C(=O)c1ccccc1C2=O	-26%	50µM*	-23%	3%	-5%
CCOc1cccc(/C=C/c2ccc3cccc(O)c3n2)c1OC	-11%	-2%	/	/	-16%
COc1cc2c(NC3CCN(C)CC3)nc(N3CCCN(C)CC3)nc2cc1OCCCCN(C)C	/	28µM*	/	/	/
CCN1C(=O)/C(=C/c2ccc(C)s2)SC1=Nc1ccc(OC)cc1	-5%	-1%	-5%	2%	-8%
NCc1ccccc1CC(=O)N[C@@H]1C(=O)N2C(C(=O)O)=C(CSc3nnnn3CC(=O)O)CS[C@@H]12	2%[21.4 µM]	/	1%[25.9 µM]	10µM*	/
Cc1ccc(C(=O)Nc2ccc(C(=O)OCc3cc(=O)n4ccsc4n3)cc2)cc1	-11%	14%	/	22µM*	15%
COc1ccc(/C=N/Nc2cc(C)nc3ccccc23)cc1	-3%	40µM*	/	0%	-39%
CC(=O)OCC1=C(C(=O)O)N2C(=O)C(NC(=O)CC(C)c3ccccc3)C2SC1 (configuration not stated)	/	-9%	/	-6%	-3%
O=C1NC(=S)NC1=Cc1ccco1	/	45µM*	/	/	/
CC(C)Oc1ccc(CNC(=O)c2ccc(Cn3c(=O)c4cccn4c4cccnc43)cc2)cc1	0%	0%	/	-3%	/
SMILES	BLM helicase inh	FEN1 inhibitor	RECQ1 inh	TDP1 block	APEX1 inh
CN(CC(=O)Nc1ccc(N2CCOCC2)cc1)C(=O)CSc1ccc(Br)cc1	-7%	-1%	/	89µM*	-2%
COC(=O)c1c(-c2ccc(OC)cc2)sc2ccccc12	/	/	/	20µM*	42%
O=C(O)c1ccc(/C=C/c2nc3sc4c(c3c(=O)[nH]2)CCC4)cc1	-2%	-15%	-12%	50µM*	?
NC(=O)COc1ccccc1C(=O)Nc1ccccc1	/	14%	/	/	/
CCc1ccc(/C=C2/SC(=S)N(CCC(=O)Nc3cccc(C(=O)O)c3)C2=O)cc1	-5%	-25%	/	28µM*	?
Cc1ccc(S(=O)(=O)N2CCN(c3nc(C#N)nc4ccccc34)CC2)cc1	/	/	/	-1%	/
N#C/C(=C\c1ccc(-c2ccc(C(=O)O)cc2)o1)C(=O)NCC1CCCO1 (configuration not stated)	3%	-15%	-5%	56µM*	?
CCN(CCO)c1ncnc2c1sc1nc(C(C)C)c3c(c12)CC(C)(C)OC3	-1%	2%	-10%	-2%	3%
CCCCCCc1cc2cc(-c3nnc(-c4ccccc4OC)o3)c(=O)oc2cc1O	?	45µM*	i	-5%	?
COc1ccc(-c2oc3cc(OC)c(OC(C)=O)c(OC)c3c(=O)c2OC)cc1OC(C)=O	-4%	/	-3%	8%	-5%
O=S(=O)(c1cccc2ccccc12)N1CCN(c2nc(-c3cccs3)nc3ccccc23)CC1	/	10%	/	0%	/
CN(C)c1nc(-c2ccccc2)c2cnn(Cc3ccccc3)c2n1	-7%	-11%	-7%	16µM*	8%
CN(C)c1ncc2nc(-c3ccc(Cl)cc3)c(=O)n(Cc3ccc(F)cc3)c2n1	1%	/	-6%	/	32µM*
CCc1ccc(-n2cccc2/C=C2/C(=N)N3C(=NC2=O)SN=C3S(C)(=O)=O)cc1	?	?	35µM*	4%	?
O=[N+]([O-])c1cc2no[n+]([O-])c2cc1N1CCCCC1	/	50µM*	/	/	/
CC(=O)n1cc([C@@H]2C=C(C(=O)NCc3ccccc3)O[C@H](OCc3ccc(CO)cc3)C2)c2ccccc21	1%	-23%	-12%	/	17%
Nc1ncnc2oc(-c3ccoc3)c(-c3ccco3)c12	/	18µM*	/	?	/
O=C(Nc1ccc(C2=NCCN2)cc1)c1ccc(C(=O)Nc2ccc(C3=NCCN3)cc2)c(Cl)c1	257%	50µM*	57%	11%	-6%
CCOC(=O)c1sc(NC(=O)C2C3C=CC(C3)C2C(=O)O)nc1C (configuration not stated)	-3%	4%	0%	79µM*	?
COc1cc(O)c(C(=O)/C=C/c2ccc(O)c(OC)c2)c(OC)c1	-4%	/	-17%	10µM*	?
Cc1ccc(S(=O)(=O)c2cc3c(=O)n4ccccc4nc3n(Cc3ccco3)c2=N)cc1C	?	-5%	-8%	1%	-1%
